This is one part of a sample in which hits are shown more often than they occur.
NOMO-1 viab: STK33 inhibitor candidate reducing NOMO-1 cell viability. NOMO-1 AML viability, CellTiter-Glo luminescence, 72 h. inhibition, % (no concentration beside the values). actives 7.5% (n = 37,000); in the data active means inhibition above about 80%; inconclusive means no clear call, values can overlap the other calls
mut p53 react: re-activators of the mutant p53 pathway; SW480 PUMA-promoter luciferase, p53 mutant reactivation; activation, % at 9.98 µM; actives 1.5% (n = 28,000); AID 624151; in the data active means activation above about 52%; inconclusive means no clear call, values can overlap the other calls
MITF inhib: MITF inhibition. TRPM1 promoter luciferase, luminescence, 24 h. inhibition, % (test concentration not listed). actives 0.28% (n = 37,000); in the data active means inhibition above about 85%; inconclusive means no clear call, values can overlap the other calls; inactive means below about 68%;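 further: human melanocyte line stably carrying TRPM1 promoter luciferase reporter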
STK33 kin inh: human STK33 kinase inhibition; actives 0.44% (n = 27,000); AID 2322; inhibition, % at 12.5 µM; Q9BYT3; ADP-Glo luminescence, MBP substrate; in the data active means inhibition above about 20%; inconclusive means no clear call, values can overlap the other calls
Target sequence (Q9BYT3 whole entry, looked up): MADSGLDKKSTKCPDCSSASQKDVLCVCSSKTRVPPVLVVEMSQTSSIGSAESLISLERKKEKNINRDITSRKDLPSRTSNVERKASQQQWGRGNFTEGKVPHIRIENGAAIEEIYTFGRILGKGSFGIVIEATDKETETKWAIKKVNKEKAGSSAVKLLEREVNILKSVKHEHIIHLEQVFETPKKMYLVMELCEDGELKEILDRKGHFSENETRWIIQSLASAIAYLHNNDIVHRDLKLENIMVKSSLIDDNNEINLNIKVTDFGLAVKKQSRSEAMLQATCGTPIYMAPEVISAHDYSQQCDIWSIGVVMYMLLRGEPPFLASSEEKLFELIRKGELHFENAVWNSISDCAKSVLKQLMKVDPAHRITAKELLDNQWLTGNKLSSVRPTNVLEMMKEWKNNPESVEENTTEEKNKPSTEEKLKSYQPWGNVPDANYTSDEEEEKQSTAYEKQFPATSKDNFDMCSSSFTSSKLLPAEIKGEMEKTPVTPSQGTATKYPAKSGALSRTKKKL
Starred values were filed as active, the others as inactive.

For CC(=O)c1cccc(NC(=O)C(C)NS(=O)(=O)c2ccc(Cl)cc2)c1 (configuration not stated) the results were NOMO-1 viab 15.4, mut p53 react -2.3, MITF inhib -20.8 and STK33 kin inh 2.6.
Screening CC(=O)Oc1ccc2ccc3ccc(OC(C)=O)c4ccc1c2c34 returned NOMO-1 viab 126.8* and MITF inhib 11.3.
Cc1ccc(C)c(NC(=O)CSc2nnc(-c3ccc(N)cc3)n2C)c1 was read as NOMO-1 viab -1.1, mut p53 react 0.4, MITF inhib -6.4 and STK33 kin inh -2.4.
C[C@@H]1CN([C@H](C)CO)C(=O)c2cc(NC(=O)Cc3cn(C)c4ccccc34)ccc2O[C@H]1CN(C)Cc1ccc(C(=O)Nc2ccccc2N)cc1 was read as NOMO-1 viab 22.5 and MITF inhib 7.3.
Screening C[C@@H]1CN([C@H](C)CO)C(=O)Cc2cc(NC(=O)Nc3ccc4c(c3)OCO4)ccc2O[C@@H]1CN(C)Cc1ccc(C(F)(F)F)cc1 returned NOMO-1 viab 81.0*, MITF inhib 8.6 and STK33 kin inh 0.1.
For CCCn1c2ccccc2c2nnc(Sc3ccc4nsnc4c3[N+](=O)[O-])nc21 the results were NOMO-1 viab 104.6*, mut p53 react -20.8, MITF inhib 51.6 and STK33 kin inh 10.1.
For CCCCC1CCC(C(=O)Oc2ccc(OCC)cc2)CC1 (configuration not stated) the results were NOMO-1 viab 2.8 and MITF inhib -0.6.
For COc1ccccc1NC(=O)CSc1nnc(-c2ccccc2)n1-c1cccc(C)c1 the results were NOMO-1 viab 23.6, mut p53 react -7.6, MITF inhib 41.8 and STK33 kin inh 4.0.
Cc1ccc(NC(=O)C(C)Oc2ccc(Cl)cc2Cl)c([N+](=O)[O-])c1 (configuration not stated) was read as NOMO-1 viab 21.5, mut p53 react 77.0*, MITF inhib -1.3 and STK33 kin inh -0.2.
Screening COc1cc(S(=O)(=O)n2cnc3cc(C)c(C)cc32)c(OC)cc1Cl returned NOMO-1 viab 23.0, mut p53 react -0.2, MITF inhib -13.2 and STK33 kin inh 1.3.
Screening O=C(Nc1ccccc1Cl)c1cc2ccccc2cc1O returned NOMO-1 viab 131.6* and MITF inhib 35.9.
Screening COc1ccc(-n2c(SCC(=O)Nc3ccc(C)c(C)c3)nnc2-c2ccccc2)cc1 returned NOMO-1 viab -4.5, mut p53 react -16.9, MITF inhib -6.3 and STK33 kin inh 12.2.
Screening Cc1cc2nc(SCC(=O)NN)[nH]c2cc1C returned NOMO-1 viab 35.1 and MITF inhib 9.0.
For Cc1ccc(S(=O)(=O)Nc2ccc3c(c2)CC(=O)N([C@@H](C)CO)C[C@H](C)[C@H](CN(C)CC2CCCCC2)O3)cc1 the results were NOMO-1 viab 102.0*, MITF inhib 5.7 and STK33 kin inh 1.7.
`C=CCNC1=C2C[C@@H](C)C[C@H](OC)[C@H](O)[C@@H](C)/C=C(\C)[C@H](OC(N)=O)[C@@H](OC)C=C/C=C(/C)C(=O)NC(=CC1=O)C2=O` gave NOMO-1 viab 119.0*, mut p53 react -87.9, MITF inhib 15.4 and STK33 kin inh 0.3.
`Cc1ccc(NC(=O)C(C)Sc2nnc(C)s2)cc1` (configuration not stated) gave NOMO-1 viab -3.8, mut p53 react 0.6, MITF inhib -3.1 and STK33 kin inh -5.2.
`C[C@H](CO)N1C[C@H](C)[C@H](CN(C)Cc2ccc(C(=O)Nc3ccccc3N)cc2)Oc2ccc(NS(=O)(=O)c3ccc(Cl)cc3)cc2C1=O` gave NOMO-1 viab 96.3* and MITF inhib 7.1.
`CCC(CCCCC(=O)CCCCC1CCC(=O)O1)O[C@@H]1O[C@H](CO[C@@H]2O[C@H](CO)[C@@H](O)[C@H](O)[C@H]2O)[C@H](OC(=O)/C=C/c2ccc(O)cc2)[C@H](OC(C)=O)[C@H]1O` (some centres not stated) gave mut p53 react 8.3 and STK33 kin inh -5.9.
`Cc1ccc2nc(-c3ccc(NC(=O)CS(=O)(=O)Cc4ccccc4)cc3)sc2c1` gave NOMO-1 viab 10.3, mut p53 react 75.3*, MITF inhib -18.3 and STK33 kin inh 4.1.
CC(=O)OCC(Cc1ccccc1)NC(=O)C(Cc1ccccc1)NC(=O)c1ccccc1 (configuration not stated) was read as NOMO-1 viab 39.8, mut p53 react 13.0, MITF inhib 8.2 and STK33 kin inh -1.9.
`COc1ccc(S(=O)(=O)Nc2ccc3c(c2)C(=O)N([C@@H](C)CO)C[C@@H](C)[C@@H](CN(C)Cc2ccc(Oc4ccccc4)cc2)O3)cc1` gave NOMO-1 viab 113.1* and MITF inhib 60.1.
Screening O=C(CN1CC(=O)Oc2ccccc21)Nc1ccc(O)cc1 returned NOMO-1 viab 111.1* and MITF inhib -9.7.
`O=C(CCCCCCCCc1ccccc1)c1c(O)cc(O)cc1O` gave mut p53 react -6.0 and STK33 kin inh -3.9.
For COC(=O)c1ccccc1NC(=O)COc1cc(C)ccc1C(C)C the results were NOMO-1 viab 18.1, mut p53 react -8.7, MITF inhib -14.5 and STK33 kin inh 0.3.
Screening COc1ccc(S(=O)(=O)Nc2ccc3c(c2)C(=O)N([C@H](C)CO)C[C@H](C)[C@@H](CN(C)Cc2ccc(C(F)(F)F)cc2)OCCCC[C@@H](C)O3)cc1 returned NOMO-1 viab inconclusive, MITF inhib 37.0 and STK33 kin inh -2.2.
For CCOc1ccc(NC(=O)C(C)Sc2nc3ccc(F)cc3[nH]2)cc1 (configuration not stated) the results were NOMO-1 viab 24.6, mut p53 react 6.5, MITF inhib -14.0 and STK33 kin inh 0.0.
COc1ccc2ccc(=O)oc2c1C(OC(C)=O)C(=O)C(C)C (configuration not stated) was read as NOMO-1 viab 12.9, mut p53 react 4.0, MITF inhib 23.8 and STK33 kin inh 1.2.
COc1ccc(OC)c(S(=O)(=O)ON2C(=O)c3ccccc3C2=O)c1 was read as NOMO-1 viab 119.1*, mut p53 react -7.8, MITF inhib 35.9 and STK33 kin inh -0.8.
`N#Cc1cc2c(nc1SCC(=O)Nc1cc(C(F)(F)F)ccc1Cl)CCCCC2` gave NOMO-1 viab 37.3, mut p53 react 5.4, MITF inhib 17.7 and STK33 kin inh 5.5.
`COc1cc(NS(=O)(=O)c2ccc(NC(=O)c3csc(C)c3)cc2)nc(OC)n1` gave NOMO-1 viab 3.9, mut p53 react -8.9, MITF inhib 9.9 and STK33 kin inh 0.0.
Screening CC1CCc2c(sc(NC(=O)c3nc4ncccn4n3)c2C(N)=O)C1 (configuration not stated) returned NOMO-1 viab -12.9, mut p53 react 58.5*, MITF inhib -84.3 and STK33 kin inh -0.3.
`COc1ccc(NC(=O)CN2CCN(C(=O)c3ccco3)CC2)cc1` gave NOMO-1 viab -9.5, mut p53 react 11.1, MITF inhib -14.3 and STK33 kin inh -0.2.
Screening C[C@@H]1CN([C@@H](C)CO)C(=O)Cc2cc(NC(=O)Nc3ccc(C(F)(F)F)cc3)ccc2O[C@@H]1CN(C)Cc1ccc(C(F)(F)F)cc1 returned NOMO-1 viab 123.6*, MITF inhib 2.1 and STK33 kin inh 0.4.
For COc1cc(NC(=O)CCCN2C(=O)c3ccccc3C2=O)cc(OC)c1 the results were NOMO-1 viab 3.3, mut p53 react 2.1, MITF inhib -2.4 and STK33 kin inh 1.0.
Screening C[C@H]1CN([C@@H](C)CO)C(=O)Cc2cc(NC(=O)Nc3ccc(C(F)(F)F)cc3)ccc2O[C@H]1CN(C)Cc1ccc(Cl)c(Cl)c1 returned NOMO-1 viab 135.7*, MITF inhib 92.7* and STK33 kin inh -1.5.
